Where “and” joins values, the source holds several entries; their conditions need not be identical. Equal entries are not always repeated. This is part of a sample that, as a whole, favours compounds with a hit. Of some 83,000 tested, about 20% had one in any assay.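 Percent growth is the endpoint: 0 to 100 indicates growth inhibition (40 means 60% inhibition), 0 means no net growth, and negative values indicate cell death.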 Values without a mark were called inactive. Calls of active or inactive are those of the source. The calls were made as follows: active = growth percent below 10; inactive = the rest.
Experiments:
Assay in all cases: NCI-60 one-dose screen, 48 h (100 = growth as untreated, 0 = no growth, -100 = all killed)
Details in all cases: 10 µM unless noted
HCT-15 colon = system: HCT-15 colon
HT29 colon = system: HT29 colon
SNB-75 CNS = system: SNB-75 CNS
U251 CNS = system: U251 CNS
PC-3 prostate = system: PC-3 prostate
UACC-62 melanoma = system: UACC-62 melanoma
SK-MEL-28 melanoma = system: SK-MEL-28 melanoma
SK-MEL-2 melanoma = system: SK-MEL-2 melanoma
EKVX NSCLC = system: EKVX NSCLC
SN12C renal = system: SN12C renal
UO-31 renal = system: UO-31 renal
TK-10 renal = system: TK-10 renal
ACHN renal = system: ACHN renal
A498 renal = system: A498 renal
MOLT-4 leukemia = system: MOLT-4 leukemia
SNB-19 CNS = system: SNB-19 CNS
SK-MEL-5 melanoma = system: SK-MEL-5 melanoma
LOX IMVI melanoma = system: LOX IMVI melanoma
CAKI-1 renal = system: CAKI-1 renal
CCRF-CEM leukemia = system: CCRF-CEM leukemia

SMILES	growth (HCT-15 colon)	growth (HT29 colon)	growth (SNB-75 CNS)	growth (U251 CNS)	growth (PC-3 prostate)	growth (UACC-62 melanoma)	growth (SK-MEL-28 melanoma)	growth (SK-MEL-2 melanoma)	growth (EKVX NSCLC)	growth (SN12C renal)	growth (UO-31 renal)	growth (TK-10 renal)	growth (ACHN renal)	growth (A498 renal)	growth (MOLT-4 leukemia)	growth (SNB-19 CNS)	growth (SK-MEL-5 melanoma)	growth (LOX IMVI melanoma)	growth (CAKI-1 renal)	growth (CCRF-CEM leukemia)
Oc1c(Br)cc(Cl)cc1C(c1cc(Cl)cc(Br)c1O)C(Cl)(Cl)Cl	17.2%	10.1%	68.1%	15.2%	1.63% (active)	13.3%	38.1%	-30.2% (active)	15.7%	10.8%	12.6%	24.5%	10.5%	-12.4% (active)	14.6%					
COc1ccc2nc3cc(Cl)ccc3c(NCCNc3c4ccc(Cl)cc4nc4ccc(OC)cc34)c2c1	-65.9% (active)	-65.7% (active)		-84% (active)	-63% (active)	-88.4% (active)	-86.4% (active)	-73.1% (active)	-83.5% (active)	-89.6% (active)	-90.3% (active)	-92.7% (active)	-94.7% (active)		-76% (active)	-87.7% (active)	-96.5% (active)	-84.9% (active)	-79.8% (active)	-10.9% (active)
CC(=O)C(=Cc1ccc(C=C(C(C)=O)C(C)=O)cc1)C(C)=O	-32.7% (active)	-60.5% (active)		-23.7% (active)	2.43% (active)	-41.6% (active)	-34.8% (active)	70.8%	94.2%	17.4%	-12.2% (active)	5.12% (active)	-33.5% (active)	94.1%	6.74% (active)	19.1%			-50.7% (active)	-5.86% (active)
CCN(CC)CC(C)(C)C(=O)/C=C/c1ccc(Cl)c(Cl)c1	-34% (active)	-47.4% (active)		-45.8% (active)	-33.8% (active)	-56.2% (active)	-35.5% (active)	-33.2% (active)	28.2%	-43.8% (active)	-72% (active)	-34.7% (active)	-42.8% (active)	-24.3% (active)	2.21% (active)	-30.1% (active)	0.295% (active)	-82.4% (active)		5.91% (active)
Cc1c2ccccc2c(C)c2c1ccc1ccccc12	90.3%	92.9%	88.1%	94.5%	83%	80.5%	92.8%	98.6%	88.7%	94.3%	80.3%	111%	97.2%	81.1%	71.1%			64.3%	89%	88.9%
COc1ccccc1OC(=O)Oc1ccccc1OC	110% and 95.2%	102% and 95.7%		111% and 106%	102% and 81.8%	100% and 96.4%	110% and 106%	115% and 91.6%	118% and 97%	105% and 95.8%	78.2% and 93.9%	104% and 98%	108% and 104%		93.9% and 92%	104%	100%	107% and 95%		101% and 83.6%
COc1ccc(N=N/N=c2\sc3cc(OC)ccc3n2C)cc1	98.9%	78.9%		77.7%	77.9%	83.1%	94%	83.8%	74.8%	89%	82.7%	106%	97.4%	97%	92.1%		84.6%	105%	96.8%	93.5%
O=C1c2ccccc2C(=O)N1c1ccccc1	105%	104%		93.1%	101%	92%	115%	128%	93%	97.2%	89.1%	117%	99.5%	109%	103%	105%	105%		81.3%	114%
N#CSCc1ccc(CSC#N)c(Cl)c1	37.1%	34.7%		85.8%	81.6%	72.2%	83.3%	86.2%	90.9%	50.5%	36.7%	94.3%	56.5%	91.9%	28.9%	84%	65.2%	46.6%	41.7%	19.3%
Oc1c(Cl)cc(Cl)c2cccnc12	44.6% and 30.1%	63% and 90.4%		35.5%	50.5% and 30.9%	58.2% and 49.3%	83.2% and 65.5%	80% and 60.3%	58.9% and 51.5%	57.3%	42.8% and 24.9%	53% and 107%	42%		37.1% and 35.7%		33.2% and 28.1%	32.5% and 39.4%	46.3% and 51.3%	31% and 36.4%
S=C(N/N=C/c1ccccn1)Nc1ccccn1	23.8%	10.4%	46.1%	10.1%	33.4%	1.53% (active)	21.5%	-5.58% (active)	41.4%	33.7%	13%	31.4%	15.9%		-27.6% (active)					-14.8% (active)
O=C(/C=C\c1ccccc1)N1c2ccccc2CC1c1c[nH]c2ccccc12 (stereo not given)	55.7%	21.8%		74.1%	53.6%	48.9%	88.8%	61.3%	66%	74.3%	40.1%	77.8%	79.4%	54.2%	44.3%		87.6%	67.9%		68.6%
C=C(Cl)C(=NC(C)(C)C)Nc1ccccc1C	101%		85.7%	83.9%	77.3%	59.7%	98.4%	139%	90.4%	83.5%	80.7%	106%	91%	105%	72.2%	95.3%	95.4%	81.1%	104%	98.1%
COC(=O)c1nc(=S)[nH]c(C(=O)OC)c1C(=O)c1ccccn1	16.8%	34.5%		31%	31.1%	11.9%	38.1%	24.9%	34.9%	39.1%	11.7%	47.6%	10.2%	145%	2.29% (active)	43.1%	-26.2% (active)	10.2%	15%	10.7%
COC(=O)[C@@]12OC[C@]34[C@H]([C@@H](O)[C@@H]1O)[C@@]1(C)[C@H](O)C(=O)C=C(C)[C@@H]1C[C@H]3OC(=O)C(OC(C)=O)[C@@H]24 (stereo not given in full)	-27.3% (active)	6.8% (active)	-80.1% (active)	-31.4% (active)	-51% (active)	-88.8% (active)	-51.5% (active)	-49.5% (active)	-43.6% (active)	-17.5% (active)	-35.1% (active)	-32.7% (active)	-39.2% (active)		-41.6% (active)			-84.1% (active)		

— PubChem BioAssay (NCI)
